A selection follows.
aSyn UTR act: Activators via SNCA 5'UTR binding, MLPCN. alpha-synuclein 5'UTR reporter, activators screen. activity score, % (tested at 7.5 µM), hits read low. 300,000 compounds, 7.1% hits; in the data active = activity score below about -60%
* hit, by the source's call.

SMILES | aSyn UTR act
CCCCCc1ccc(-c2ccc(/C=C/C(=O)O)cc2)nc1 | 79.2
Cc1cc(C(=O)CN2C(=O)C(=O)N(Cc3ccccc3)C2=O)c(C)n1-c1ccc2c(c1)OCCO2 | -74.0*
CCCCCC(=O)Nc1ccc2oc(-c3cccnc3)nc2c1 | -74.6*
O=C(/C=C/c1ccccc1[N+](=O)[O-])NCCN1C(=O)S/C(=C\c2ccc(F)cc2)C1=O | -113.1*
COC(=O)c1ccc(N=NN2CCCCCC2)cc1 | -134.1*
COc1cccc(C(=O)Nc2cccc(-c3ccc(N4CCOCC4)nn3)c2)c1 | -72.2*
Cc1cccc(-c2noc(-c3ccno3)n2)c1 | -120.9*
COc1ccccc1-c1nnc(-c2ccc(N3CCOCC3)cc2)o1 | -106.0*
Nc1ccc(Br)cc1-c1nc2ccccc2[nH]c1=O | -102.0*
COc1ccc(-n2c(C)nn(CCOc3ccccc3)c2=O)cc1 | -90.3*
O=C(CSc1nnc(-c2ccc(OC(F)F)cc2)o1)N1CCOCC1 | -67.0*
CC(=O)c1ccc(NC(=O)c2cccs2)cc1 | -88.4*
CCCCCCC(=O)c1c(C)[nH]c(C(=O)OCC)c1C | -113.5*
N#C/C(=C\c1ccc(OCc2ccc(C(=O)O)cc2)cc1)C(=O)N1CCOCC1 | 93.0
C/C(=N/NC(=O)c1cnccn1)c1cccs1 | -65.2*
CC1CCN(Cc2c(C(=O)N/N=C/c3ccccc3O)nnn2-c2nonc2N)CC1 | 65.5
O=C(Cc1ccc(Br)cc1)NCc1ccccc1 | -66.9*
CC(C)C(=O)Nc1nnc(NC(=S)Nc2ccccc2)s1 | -126.6*
Cc1ccc(C(=O)CSc2ncnc3ccccc23)o1 | -120.6*
O=C(/C=C\c1ccccc1[N+](=O)[O-])Nc1ccccc1 | -194.0*
O=C(Nc1ccc(-c2nc3ncccc3o2)cc1)c1ccc([N+](=O)[O-])o1 | 100.3
Cc1ccc(-n2ncc(C(=O)Nc3cc(Cl)cc(Cl)c3)c2C2CCNCC2)cc1C | 92.9
Cc1ccc(-c2nn(-c3ccccc3)cc2CO)o1 | -82.2*
CCN(C(=O)c1cc2cc3ccc(C)cc3nc2o1)c1ccc(OC)cc1 | -306.8*
COc1ccc(/C=C2\SC(=S)N(CCC(=O)NC3C=CS(=O)(=O)C3)C2=O)cc1 (stereo unspecified) | 66.4
SMILES | aSyn UTR act
COc1c(OC(C)=O)ccc(/C=C/c2ccc3cccc(OC)c3n2)c1[N+](=O)[O-] | -146.3*
COc1ccc(/C(N)=N/OC(=O)c2ccc3c(c2)OCO3)cc1 | -98.3*
COc1cc2c(cc1NC(=O)c1ccncc1)oc1ccccc12 | -131.9*
COC(=O)c1ccc(Nc2nc3ccc(C)cc3n3cnnc23)cc1 | -97.7*
Cc1ccc(C)c(OCc2nc3ccccc3[nH]2)c1 | -112.6*
O=C(Nc1ccc(Cl)cc1)N1CC=CCC1 | -133.8*
O=C(Nc1ccc2nc(-c3ccco3)[nH]c2c1)c1ccco1 | -117.5*
CCOC(=O)c1ccc(N=c2scc(C)n2CC)cc1 | -91.0*
CC(=O)C(/C=N/c1cc(-c2ccc(C)cc2)nn1-c1ccccc1)=C(\C)O | -197.7*
CCOc1cc(N(CC)CC)ccc1/C=C(/C#N)c1nc2ccccc2[nH]1 | -107.4*
C=CCn1c(SCC(=O)c2[nH]c(C)c(C(=O)OCC)c2C)nc2scc(-c3ccccc3)c2c1=O | 57.2
Cc1cccc(/C(N)=N/OC(=O)c2ccc3c(c2)OCO3)c1 | -115.9*
Cc1ccc(NC(=O)COc2ccc(C3SCCS3)cc2)cc1 | -69.4*
CCN(CC)c1ccc(C(=O)n2cnc3ccccc32)cc1 | -127.9*
COc1ccc(/C=N/Nc2nnc(-c3ncc[nH]3)c3ccccc23)cc1 | -203.1*
O=C(COC(=O)CC1CCCC1)Nc1cc2c(cc1Cl)C(=O)c1ccccc1C2=O | -169.3*
O=C(COC(=O)c1ccccc1Cc1ccccc1)Nc1ccc(SC(F)F)cc1 | -109.3*
CN(C(=O)c1cccnc1)c1nc(-c2ccccc2)cs1 | -128.3*
Cc1occc1C(=O)Nc1ccc2c(c1)OCO2 | -144.4*
O=C(Nc1ncc([N+](=O)[O-])s1)c1ccco1 | -98.1*
CC(=O)c1ccc2c(c1)C1C=CCC1C(c1ccncc1)N2 (stereo unspecified) | -76.9*
O=C(/C=C/Nc1ccc([N+](=O)[O-])cc1Br)c1cccc2ccccc12 | -163.0*
O=C(O)c1cc(O)c2c(c1)C(=O)c1cc(O)cc(O)c1C2=O | -80.5*
Cc1cc2nc(-c3ccc(SCC(=O)Nc4ccc5c(c4)OCCO5)nc3)[nH]c2cc1C | -207.0*
Cc1ccc(CN=c2c([N+](=O)[O-])nn(-c3ccc4c(c3)OCCO4)n2O)cc1 | -132.5*
SMILES | aSyn UTR act
COc1cc(/C=C/C(=O)NC(=O)c2ccccc2O)ccc1O | -160.5*
CC(C)Oc1ccc(C(=O)Nc2ccc(C(F)(F)F)n(C)c2=O)cc1 | -82.0*
COc1ccccc1/C=N\Nc1ccccc1[N+](=O)[O-] | -91.5*
COc1ccccc1-c1cc(C(=O)NC(C)C)no1 | -264.6*
CS(=O)c1nc(-c2ccc(Br)cc2)cc(-c2ccccc2)c1C#N (stereo unspecified) | 120.1
O=C(Nc1ccc([N+](=O)[O-])cc1)C(Cc1ccccc1)N1C(=O)c2cccc3cccc(c23)C1=O (stereo unspecified) | 55.9
CCOC(=O)c1[nH]c(C)c(C(=O)Nc2ccc(C)c(Cl)c2)c1C | -91.7*
C/C(=N\NC(=O)c1ccncc1)c1ccc(NC(=O)c2ccc(Cl)cc2)cc1 | -115.9*
Cc1cc(NC(=O)Nc2ccccc2F)ccc1Br | -242.9*
Cc1ccc(NCCC(=O)c2cccc([N+](=O)[O-])c2)cc1 | -151.3*
COc1ccc(Nc2nc(N)c(C(=O)c3ccc(F)cc3)s2)cc1 | 70.0
Cc1ccc(C(=O)Cn2ncsc2=N)cc1 | -163.7*
Cc1ccc(NC(=O)c2ccc(C(=O)c3ccccc3)cc2)nc1 | -108.9*
CC(=O)c1sc(N/N=C\c2ccc(N(C)C)cc2)nc1C | -135.3*
CCOC(=O)C(C#N)c1ccccn1 (stereo unspecified) | -69.6*
NC(=O)CSc1nc2sc(-c3ccccc3)cc2c(=O)n1N | -63.5*
O=C(Nc1cccc(F)c1)NC1CCCCC1 | -156.3*
COc1ccc(-n2c(=S)[nH]c3cc(C(=O)Nc4ccc(F)cc4)ccc3c2=O)c(OC)c1 | -141.9*
CCOc1ccc(NC(=O)N2CCC(c3ccc(C)cc3)C2)cc1 (stereo unspecified) | -67.4*
CCN(CC(=O)NCc1ccc(F)cc1)C(=O)/C=C/c1ccc(OC)c(S(=O)(=O)NC(C)C)c1 | 63.2
CCC(C)n1ncn(-c2ccc(N3CCN(c4ccc(O)cc4)CC3)cc2)c1=O (stereo unspecified) | 73.2
NC(=O)c1ccc2nc(NC(=O)c3ccc(N)cc3)sc2c1 | -78.7*
Cc1nnsc1S(=O)c1ccc(Cl)c(Cl)c1 (stereo unspecified) | -89.2*
CCOCC(=O)Nc1nc2ccc(OCC)cc2s1 | -73.2*
N/C(=N/OC(=O)c1ccc(Cl)cc1)c1ncc([N+](=O)[O-])s1 | -78.3*
SMILES | aSyn UTR act
O=C(COc1cccc2cccnc12)Nc1ccccc1 | -173.6*
CCn1cnc2cc(NC(=O)c3ccc(C)cc3)ccc21 | -105.5*
CCOC(=O)c1cccc(NC(=O)c2cnc3ccccc3n2)c1 | -105.6*
C=CCOC(=O)C1=C(C)NC(SCC)=C(C#N)C1c1ccc(Cl)cc1 (stereo unspecified) | 67.0
COc1ccc(-c2cn(-c3ccccc3)c(=S)[nH]2)cc1OC | -100.4*
Cc1cccc(-c2noc(Cc3ccc(Cl)cc3)n2)c1 | -98.2*
Cc1ccccc1Nc1nnc(SCC(=O)NC(=O)Nc2ccc3c(c2)OCCO3)s1 | -85.6*
Brc1ccccc1OCCCn1cnc2ccccc21 | -93.1*
CN(CCc1ccccc1)C(=O)c1cc(COc2ccc(F)cc2Cl)on1 | -82.2*
Cc1csc(NC(=O)/C=C/c2ccco2)n1 | -168.2*
O=C(Oc1ccccc1C(=O)Nc1ccccc1)c1ccc(Br)c([N+](=O)[O-])c1 | -120.6*
Cc1ccc(C2CC(c3ccccc3)=NN2C(=S)Nc2ccccc2)o1 (stereo unspecified) | -65.1*
O=c1c(O)c(-c2ccc(O)cc2)oc2cc(O)cc(O)c12 | -100.1*
COc1ccc2c(c1OC)C(=O)N(c1nccs1)C2 | -110.8*
COC(c1ccccc1)c1nnc(CCC(=O)N(C)C(C2CC2)C2CC2)o1 (stereo unspecified) | -146.6*
Nc1nonc1-c1noc(CCCN2C(=O)c3ccccc3C2=O)n1 | -107.8*
